Results filed as inconclusive are left out. Unmarked numbers belong to inactive results. Calls of active or inactive are those of the source. Calls come from the whole dose curve.
Experiment: p53 small molecule agonists, cell-based qHTS assay with rat liver microsomes: qHTS cell viability counter screen (AID 1963580); note: nearly all actives have a fitted effect of over 45% in size
Settings: p53RE-bla HCT-116 + rat microsomes, ATP viability, 16 h; series mostly up to 66 µM; activity change, negative = cytotoxicity: at the top concentration
Outline: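 Cytotoxicity counter screen: intracellular ATP measured by CellTiter-Glo luminescence in the same wells as the beta-lactamase reporter read, on HCT-116 p53RE-bla cells exposed 16 h at 37 C to compounds with rat liver microsomes and NADPH, each 0.5 mg/mL final.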
% is set by controls: 0 for no effect and ±100 for the full control effect.

Compared with `Nc1nc(=O)n([C@@H]2O[C@H](CO)[C@@H](O)[C@@H]2F)cc1I`, `CC(=O)N1C[C@H](O)C[C@H]1C(=O)O` is higher in “activity change, negative = cytotoxicity” value: 0.546% [at 30.3 µM] for the first, 2.55% [at 30.3 µM] for the second.

Compared with `COc1cc(C(=O)N2CCOCC2)cc(OC)c1OC`, `Cc1c(C(=O)c2c[nH]n(C)c2=O)ccc(S(C)(=O)=O)c1C1=NOCC1` is lower in “activity change, negative = cytotoxicity” value: 12% [at 30.3 µM] for the first, -4.51% [at 30.3 µM] for the second.

Going from `CC12CC3CC(C)(C1)CC(N)(C3)C2` to `CC(C[N+](C)(C)C)OC(N)=O` (centres undefined), the “activity change, negative = cytotoxicity” value rises from -18.4% [at 30.3 µM] to 4.68% [at 30.3 µM].

Compared with `CC(=O)NCc1c(I)c(NC(C)=O)c(I)c(C(=O)O)c1I`, `CCN(CC)S(=O)(=O)c1ccc(C(=O)O)cc1` is higher in “activity change, negative = cytotoxicity” value: -1.82% [at 30.3 µM] for the first, 0.446% [at 30.3 µM] for the second.

For `Cc1cc(C)cc(O)c1`, the Potency was “inactive”.
For `FC(F)(F)C(Cl)Br` (centres undefined), the Potency was “inactive”.
In the case of `NCCNCCN`, the Potency is reported as “inactive”.

Compared with `CCCO`, `CC(C)CCO` is higher in “activity change, negative = cytotoxicity” value: -9.93% for the first, 0% for the second.

Compared with `CC12CCC(C1)C(C)(C)C2O` (centres undefined), `CC(C)C1CCC(O)CC1` (centres undefined) is higher in “activity change, negative = cytotoxicity” value: -1.16% for the first, 0.16% for the second.

First: [O]=[Zr]
Second: Nc1cc([N+](=O)[O-])ccc1Cl
The “activity change, negative = cytotoxicity” value of the first is higher: 3.53% for the first, 2.41% for the second.

Going from `C1CCC(SSC2CCCCC2)CC1` to `OCC1CCC(CO)CC1` (centres undefined), the “activity change, negative = cytotoxicity” value rises from -1.9% to 7.99%.

First: CCCC[C@H]1CN(CC2CCOCC2)C(=O)OC12CCN(C1(C)CCN(C(=O)c3c(C)ncnc3C)CC1)CC2
Second: CCOc1ccc(N)c([N+](=O)[O-])c1
The “activity change, negative = cytotoxicity” value of the first is lower: 0.325% for the first, 6.32% for the second.

First: Cc1ccccc1S(=O)(=O)O
Second: O=S(=O)(O)c1ccccc1O
The “activity change, negative = cytotoxicity” value of the first is higher: 7.28% for the first, 5.53% for the second.

First: NC(=O)c1ccc(N)cc1
Second: O=Cc1ccc(C(=O)O)cc1
The “activity change, negative = cytotoxicity” value of the first is higher: 0% for the first, -1.58% for the second.

Compared with `CCCCCCCCSCCO`, `C=CCOC(=O)CCCCCC` is lower in “activity change, negative = cytotoxicity” value: 5.97% for the first, -11.8% for the second.

First: Cc1ccccc1C(N)=O
Second: Cc1cccc(N(C)C)c1
The “activity change, negative = cytotoxicity” value of the first is lower: -5.17% for the first, 0.206% for the second.

Going from `O[C@@H]([C@H](O)[C@H](O)CBr)[C@H](O)CBr` to `O=C(O)CCS`, the “activity change, negative = cytotoxicity” value rises from -14.6% to -1.4%.

First: NNS(=O)(=O)c1ccc(Oc2ccc(S(=O)(=O)NN)cc2)cc1
Second: Cc1ccc(Nc2ccc(O)c3c2C(=O)c2ccccc2C3=O)cc1
The “activity change, negative = cytotoxicity” value of the first is lower: -5.3% for the first, 2.38% for the second.

First: COCCOCCOCCOCCOC
Second: C=CC(C)(CCC=C(C)C)OC(=O)CC (centres undefined)
The “activity change, negative = cytotoxicity” value of the first is higher: -0.334% for the first, -0.446% for the second.

First: C=C(C)[C@H]1CC=C(C)CC1
Second: C1=COCCC1
The “activity change, negative = cytotoxicity” value of the first is higher: 1.98% for the first, -3.79% for the second.

In the case of `[O-][n+]1ccc(Cl)cc1`, the “activity change, negative = cytotoxicity” value is reported as -7.89%.

In the case of `Cc1cc(C)c(N=Nc2c(O)c(S(=O)(=O)O)cc3cc(S(=O)(=O)O)ccc23)cc1C`, the activity change, negative = cytotoxicity is reported as -1.53% [at 5.99 µM].
